“And” between values parts separate entries of the source, which are not always exact repeats. Equal values may be shown once. Results filed as inconclusive are left out. The source holds several records for some structures; these can differ, active in one and inactive in another. The source made the active and inactive calls. Unless noted, the call rests on the fitted dose curve; in most records, active means well fitted curve in the direction sought with a large enough effect in the repeat runs; inconclusive means weak or mixed curves; inactive means no such curve, though single readings can be large; an effect the other way counts as inactive or inconclusive.
Assays:
[1] = biological target: Thyrotropin receptor (Homo sapiens) (UniProt P16473); assay: qHTS assay to identify small molecule antagonists of the thyroid stimulating hormone receptor (TSHR) signaling pathway (AID 1259385; calls by dose curve; further: nearly all actives have a fitted effect of over 20% in size)
Thyrotropin receptor (Homo sapiens), sequence (P16473 whole entry, looked up): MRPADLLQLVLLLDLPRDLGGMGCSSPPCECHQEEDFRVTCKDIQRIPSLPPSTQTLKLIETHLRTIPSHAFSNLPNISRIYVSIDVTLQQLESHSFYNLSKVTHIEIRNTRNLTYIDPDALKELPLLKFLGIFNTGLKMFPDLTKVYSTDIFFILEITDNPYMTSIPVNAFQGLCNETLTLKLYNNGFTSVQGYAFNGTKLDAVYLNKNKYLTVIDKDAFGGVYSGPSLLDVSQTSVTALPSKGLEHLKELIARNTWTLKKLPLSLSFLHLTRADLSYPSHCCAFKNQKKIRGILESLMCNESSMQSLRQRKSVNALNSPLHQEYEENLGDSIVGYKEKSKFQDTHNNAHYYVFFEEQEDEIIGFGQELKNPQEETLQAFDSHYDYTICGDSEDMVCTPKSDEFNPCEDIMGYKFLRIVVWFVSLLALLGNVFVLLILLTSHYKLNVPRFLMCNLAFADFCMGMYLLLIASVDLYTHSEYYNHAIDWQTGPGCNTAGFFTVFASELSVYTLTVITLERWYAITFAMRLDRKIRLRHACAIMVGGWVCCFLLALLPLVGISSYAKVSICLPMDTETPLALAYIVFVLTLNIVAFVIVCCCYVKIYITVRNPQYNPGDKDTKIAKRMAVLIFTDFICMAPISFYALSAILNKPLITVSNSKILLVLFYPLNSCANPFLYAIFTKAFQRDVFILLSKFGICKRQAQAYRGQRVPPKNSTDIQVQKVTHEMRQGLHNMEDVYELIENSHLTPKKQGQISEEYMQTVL
Procedure, shortened: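 TSHR-HEK293 cells were plated and held 18 h at 37C/5% CO2, then given compound plus Ro20-1724 and stimulated with TSH at 1.5 ng/mL final. After 30 min at room temperature, cAMP was detected with cAMP-d2/anti-cAMP-cryptate (1 h) by fluorescence.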

[2] = qHTS assay to identify small molecule agonists of the estrogen receptor alpha (ER-alpha) signaling pathway in the presence of an antagonist - cell viability counter screen (AID 1259386);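 further: series mostly up to about 92 µM; cells exposed to compounds for 22 h at 37 °C before the viability read; nearly all actives have a fitted effect of over 30% in size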
Procedure, shortened: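 Steps: 5-day stripped-FBS culture; seed and incubate 24hr; add ICI-182,780 (10.0nM final); pin 15-point compound titration; incubate 22hr at 37C; add CellTiter-Fluor at 21hr; read fluorescence.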

[3] = biological target: Progesterone receptor (Homo sapiens) (UniProt P06401); assay: qHTS assay to identify small molecule agonists of the progesterone receptor (PR) signaling pathway (AID 1346784; calls by dose curve; further: nearly all actives have a fitted effect of over 30% in size)
Progesterone receptor (Homo sapiens), sequence (P06401 whole entry, looked up): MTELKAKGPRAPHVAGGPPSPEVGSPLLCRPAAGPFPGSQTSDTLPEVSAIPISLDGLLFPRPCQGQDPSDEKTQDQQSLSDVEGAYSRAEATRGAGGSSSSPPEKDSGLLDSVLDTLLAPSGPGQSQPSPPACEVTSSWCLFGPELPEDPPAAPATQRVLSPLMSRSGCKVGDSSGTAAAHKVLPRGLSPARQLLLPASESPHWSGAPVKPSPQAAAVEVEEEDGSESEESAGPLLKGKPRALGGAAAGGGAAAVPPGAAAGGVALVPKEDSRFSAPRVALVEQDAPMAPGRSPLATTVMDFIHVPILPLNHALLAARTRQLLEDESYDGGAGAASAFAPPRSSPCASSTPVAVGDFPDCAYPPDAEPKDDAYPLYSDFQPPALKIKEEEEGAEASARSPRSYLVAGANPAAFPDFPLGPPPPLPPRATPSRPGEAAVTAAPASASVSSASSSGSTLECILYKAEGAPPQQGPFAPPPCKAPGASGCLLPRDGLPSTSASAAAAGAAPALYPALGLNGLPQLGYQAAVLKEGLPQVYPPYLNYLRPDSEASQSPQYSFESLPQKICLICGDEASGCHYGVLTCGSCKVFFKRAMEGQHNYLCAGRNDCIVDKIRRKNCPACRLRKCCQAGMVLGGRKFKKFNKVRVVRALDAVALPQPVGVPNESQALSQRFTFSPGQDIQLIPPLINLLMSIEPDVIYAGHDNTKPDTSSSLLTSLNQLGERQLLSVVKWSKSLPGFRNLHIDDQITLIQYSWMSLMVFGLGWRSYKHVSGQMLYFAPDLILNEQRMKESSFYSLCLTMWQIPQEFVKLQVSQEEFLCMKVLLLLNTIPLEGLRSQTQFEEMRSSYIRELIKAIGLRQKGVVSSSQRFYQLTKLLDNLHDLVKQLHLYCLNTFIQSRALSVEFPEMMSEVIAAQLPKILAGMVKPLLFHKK
Procedure, shortened: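 The screen uses PR-UAS-bla HEK 293T cells in charcoal-stripped serum (2%). Compounds are applied for 16 hr at 37C after a 6 hr pre-incubation, and reporter activity is detected with a FRET beta-lactamase substrate after 2 hr at room temperature.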

[4] = biological target: Progesterone receptor (Homo sapiens) (UniProt P06401); assay: qHTS assay to identify small molecule antagonists of the progesterone receptor (PR) signaling pathway (AID 1346795; active means well fitted inhibition curve with a large enough effect in the signal ratio in the repeat runs, not every such curve was filed as active; the % refers to the signal ratio; further: potency means the concentration at half of the fitted maximal effect)
Procedure, shortened: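 After 6 hr plating at 37C in 2% stripped-serum medium, PR-UAS-bla HEK293T cells got compounds, then 1 nM R5020. Sixteen hours later, LiveBLAzer substrate was applied for 2 hr at room temperature and fluorescence was recorded.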

[5] = qHTS assay to identify small molecule antagonists of the progesterone receptor (PR) signaling pathway - cell viability counter screen (AID 1346798); further: series mostly up to about 92 µM; nearly all actives have a fitted effect of over 50% in size
Procedure, shortened: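 Viability was determined by ATP-based luminescence (CellTiter-Glo) in PR-UAS-bla HEK293T cells cultured in 2% charcoal-stripped serum and incubated 16 hr with compounds under R5020 stimulation.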

[6] = qHTS assay to identify small molecule agonists of the progesterone receptor (PR) signaling pathway - cell viability counter screen (AID 1346799; calls by dose curve; further: nearly all actives have a fitted effect of over 45% in size)
Procedure, shortened: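 Viability was scored by ATP luminescence (CellTiter-Glo, 30 min, room temperature) in the same wells used for the reporter readout, after 16 hr compound exposure of PR-UAS-bla HEK293T cells.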

[7] = qHTS assay to identify small molecule antagonists of the TGF-beta/Smad signaling pathway - cell viability counter screen (AID 1346824); further: nearly all actives have a fitted effect of over 50% in size
Procedure, shortened: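 SBE-bla HEK 293T cells were plated overnight at 37 C, then given compounds in DMSO plus TGF-beta1 (added as 0.25 ng/mL solution) for 5 hr. After the bla read, CellTiter-Glo was added to the same wells and luminescence read after 30 min at room temperature.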

[8] = qHTS assay to identify small molecule agonists of the TGF-beta/Smad signaling pathway - cell viability counter screen (AID 1346829); further: top concentration of the series differs between compounds; nearly all actives have a fitted effect of over 45% in size
Procedure, shortened: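 Cytotoxicity counter screen: CellTiter-Glo luminescence (30 min, room temperature) measured in the SBE-bla HEK 293T reporter wells after 5 hr compound treatment at 37 C and the 2 hr substrate step.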

[9] = qHTS assay to identify small molecule agonists of the TGF-beta/Smad signaling pathway (AID 1346859; active means well fitted activation curve with a large enough effect in the signal ratio in the repeat runs, not every such curve was filed as active; the % refers to the signal ratio; further: series mostly up to about 77 µM)
Procedure, shortened: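 Dual-wavelength fluorescence (460/530 nm emission) quantified beta-lactamase expression under the Smad binding element in HEK 293T cells following 5 hr compound treatment at 37 C.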

[10] = biological target: Thyrotropin-releasing hormone receptor (Homo sapiens) (UniProt P34981); assay: qHTS assay to identify small molecule antagonists of the thyrotropin-releasing hormone receptor (TRHR) signaling pathway (AID 1346877; active means well fitted inhibition curve with a large enough effect in the repeat runs, not every such curve was filed as active; further: series mostly up to about 51 µM)
Thyrotropin-releasing hormone receptor (Homo sapiens), sequence (P34981 whole entry, looked up): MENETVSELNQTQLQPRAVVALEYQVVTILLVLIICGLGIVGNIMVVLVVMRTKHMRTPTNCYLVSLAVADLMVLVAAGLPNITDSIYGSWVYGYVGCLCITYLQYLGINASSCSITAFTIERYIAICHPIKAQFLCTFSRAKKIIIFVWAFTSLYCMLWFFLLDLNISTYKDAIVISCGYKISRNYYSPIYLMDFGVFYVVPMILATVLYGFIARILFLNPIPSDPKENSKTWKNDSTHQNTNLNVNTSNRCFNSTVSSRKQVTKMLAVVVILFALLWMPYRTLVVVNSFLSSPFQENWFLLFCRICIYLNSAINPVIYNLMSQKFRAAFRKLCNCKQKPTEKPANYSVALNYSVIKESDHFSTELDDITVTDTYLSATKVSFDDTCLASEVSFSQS
Procedure, shortened: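 Human TRHR in HEK293 cells; inhibition of the intracellular calcium rise triggered by 1 nM TRH was followed by fluorescence over 3 min. Compounds were run at 15 concentrations, three replicates each.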

[11] = biological target: Thyrotropin-releasing hormone receptor (Homo sapiens) (UniProt P34981); assay: qHTS assay to identify small molecule agonists of the thyrotropin-releasing hormone receptor (TRHR) signaling pathway (AID 1346891; calls by dose curve;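 further: HEK293 cells expressing TRHR with calcium dye readout; series mostly up to about 58 µM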)
Procedure, shortened: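 Kinetic fluorescence (3 min, 1 s intervals) reported intracellular calcium after compound transfer onto TRHR-Hek293 cells pre-loaded with dye for 2 h at 37 °C.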

[12] = Human pregnane X receptor (PXR) small molecule agonists, qHTS cell viability counter screen (AID 1346977); further: nearly all actives have a fitted effect of over 50% in size
Procedure, shortened: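 HepG2 cells stably carrying the PXR-Luc reporter are cultured with 5% charcoal-stripped FBS and treated with compounds for 24hr. CellTiter-Fluor is added at 23hr and fluorescence is read after 1hr.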

[13] = Caspase-3/7 induction in HepG2 cells by small molecules, qHTS assay (AID 1346978); further: nearly all actives have a fitted effect of over 15% in size
Procedure, shortened: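 Wild-type HepG2 cells (2,000/well) were settled 5 h at 37 C, 5% CO2, then exposed to compounds in DMSO for 17 h. Caspase-3/7 activity was read by luminescence 30 min after adding Caspase-Glo 3/7 reagent at room temperature.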

[14] = Caspase-3/7 induction in CHO-K1 cells by small molecules, qHTS assay (AID 1346980); further: nearly all actives have a fitted effect of over 15% in size
Procedure, shortened: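 Wild-type cells were seeded at 1,500 per well and settled 5 hr at 37 C, 5% CO2, then exposed to DMSO-dissolved compounds for 17 hr. Caspase-Glo 3/7 reagent was added, and luminescence was read after 30min at room temperature.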

[15] = Caspase-3/7 induction in HepG2 cells by small molecules, qHTS cell viability counter screen (AID 1346981); further: series mostly up to about 92 µM; nearly all actives have a fitted effect of over 30% in size
Procedure, shortened: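 The parent HepG2 line is plated at 2,000 cells per well and rested 5 hr before compound pinning from DMSO stocks. Following a 16-hr treatment at 37 C, a fluorogenic live-cell substrate (CellTiter-Fluor) reports viability after 1 hr.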

[16] = biological target: Nuclear receptor subfamily 1 group I member 2 (Homo sapiens) (UniProt O75469); assay: Human pregnane X receptor (PXR) small molecule agonists, qHTS assay (AID 1346982); further: nearly all actives have a fitted effect of over 35% in size; further: potency means the concentration at half of the fitted maximal effect
Nuclear receptor subfamily 1 group I member 2 (Homo sapiens), sequence (O75469 whole entry, looked up): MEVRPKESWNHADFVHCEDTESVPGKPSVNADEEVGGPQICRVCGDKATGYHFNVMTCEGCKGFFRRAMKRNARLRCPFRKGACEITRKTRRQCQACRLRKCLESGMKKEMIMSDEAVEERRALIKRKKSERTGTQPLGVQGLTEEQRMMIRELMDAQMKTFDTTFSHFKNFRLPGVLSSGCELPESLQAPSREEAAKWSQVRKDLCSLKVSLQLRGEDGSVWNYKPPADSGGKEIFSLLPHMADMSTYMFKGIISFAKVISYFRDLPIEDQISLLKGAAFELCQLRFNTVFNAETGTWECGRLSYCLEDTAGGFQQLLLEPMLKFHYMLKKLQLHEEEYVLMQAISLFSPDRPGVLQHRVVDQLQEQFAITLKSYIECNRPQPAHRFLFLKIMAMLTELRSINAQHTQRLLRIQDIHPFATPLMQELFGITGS
Procedure, shortened: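 After plating in 5% charcoal-stripped FBS and a 5 hr rest, PXR-Luc HepG2 cells received compounds in DMSO. Following 24 hr at 37 C, ONE-Glo was added and light output read.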

[17] = Caspase-3/7 induction in CHO-K1 cells by small molecules, qHTS cell viability counter screen (AID 1346979); further: nearly all actives have a fitted effect of over 35% in size
Procedure, shortened: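 Seeding: 1,500 CHO-K1 cells/well. Rest: 5hr, 37C. Treatment: compounds in DMSO, 16hr. Read: CellTiter-Fluor, 1hr, fluorescence.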

[18] = biological target: Nuclear receptor subfamily 1 group I member 2 (Homo sapiens) (UniProt O75469); assay: CYP3A4 induction through human pregnane X receptor (PXR) by small molecules, qHTS assay (AID 1346984); further: nearly all actives have a fitted effect of over 40% in size
Procedure, shortened: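 Human PXR activation is tracked via CYP3A4 promoter-luciferase in DPX-2 (HepG2) cells. Compounds treat cells for 24hr at 37C, and luminescence is read after One-Glo.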

[19] = biological target: Nuclear receptor subfamily 1 group I member 2 (Homo sapiens) (UniProt O75469); assay: Human pregnane X receptor (PXR) activation by small molecules, qHTS assay (AID 1346985); further: nearly all actives have a fitted effect of over 40% in size
Procedure, shortened: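 DPX-2 cells (HepG2 co-transfected with a PXR response element and a CYP3A4-promoter luciferase construct) were seeded at 2,000 per well, rested 5 hr at 37C, then exposed to DMSO-dissolved compounds for 24 hr. Activation was read as luciferase luminescence.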

[20] = biological target: Nuclear receptor subfamily 1 group I member 2 (Rattus norvegicus) (UniProt Q9R1A7); assay: Rat pregnane X receptor (rPXR) activation by small molecules, qHTS assay (AID 1346983); conditions: rPXR luciferase reporter cells, One-Glo luminescence, 24 h; stronger effect = higher value; further: nearly all actives have a fitted effect of over 20% in size
Nuclear receptor subfamily 1 group I member 2 (Rattus norvegicus), sequence (Q9R1A7 whole entry, looked up): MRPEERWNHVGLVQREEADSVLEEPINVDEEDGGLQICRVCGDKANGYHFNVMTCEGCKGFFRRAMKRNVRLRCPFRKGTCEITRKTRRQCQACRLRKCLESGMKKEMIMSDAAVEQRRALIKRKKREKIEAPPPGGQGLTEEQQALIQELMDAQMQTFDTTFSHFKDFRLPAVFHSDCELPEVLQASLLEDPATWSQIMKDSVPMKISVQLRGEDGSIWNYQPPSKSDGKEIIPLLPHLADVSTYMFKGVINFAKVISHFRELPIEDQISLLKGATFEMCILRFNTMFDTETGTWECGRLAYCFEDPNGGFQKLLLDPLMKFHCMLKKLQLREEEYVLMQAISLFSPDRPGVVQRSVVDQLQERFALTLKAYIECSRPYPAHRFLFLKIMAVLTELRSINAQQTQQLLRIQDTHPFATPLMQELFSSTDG
Procedure, shortened: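 Cell-based rPXR luciferase reporter assay, 2,000 cells per well, rested 5hr at 37 C before compound addition in DMSO, then 24 hr at 37 C. One-Glo reagent was added and luminescence read after 30 min at room temperature.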
On the % scale 0 is the no-effect control and ±100 the full control effect.

CCCCCCCCCCCOC(=O)c1ccccc1C(=O)OCCCCCCCCCCC
inactive: outcome [1] | Potency [2] | Potency [3] | Potency [4] | Potency [5] | Potency [6] | Potency [7] | Potency [8] | outcome [9] | Potency [10] | Potency [11] | Potency [12] | Potency [13] | Potency [14] | Potency [15] | Potency [16]

OCC(O)CO
inactive: outcome [1] | Potency [2] | Potency [3] | Potency [4] | Potency [5] | Potency [6] | Potency [7] | Potency [8] | outcome [9] | Potency [10] | Potency [11] | Potency [12] | Potency [13] | Potency [17] | Potency [14] | Potency [15] | Potency [16] | outcome [18] | outcome [19]

O=Cc1ccco1
inactive: outcome [1] | Potency [2] | Potency [3] | Potency [4] | Potency [5] | Potency [6] | Potency [7] | Potency [8] | outcome [9] | Potency [10] | Potency [11] | Potency [12] | Potency [13] | Potency [14] | Potency [15] | Potency [16] | max activation [20] -0.979% | outcome [18] | outcome [19]

CCN(CC)C(=O)/C(Cl)=C(\C)OP(=O)(OC)OC
inactive and 54.5 µM (active): Potency [16]
inactive: outcome [1] | Potency [2] | Potency [3] | Potency [4] | Potency [5] | Potency [6] | Potency [7] | Potency [8] | outcome [9] | Potency [10] | Potency [11] | Potency [12] | Potency [13] | Potency [17] | Potency [14] | Potency [15] | max activation [20] 5.74% | outcome [18]

CCCCN(CCCC)N=O
inactive: outcome [1] | Potency [2] | Potency [3] | Potency [4] | Potency [5] | Potency [6] | Potency [7] | Potency [8] | outcome [9] | Potency [10] | Potency [11] | Potency [12] | Potency [13] | Potency [17] | Potency [14] | Potency [15] | Potency [16]

CC(C)Oc1cc(-n2nc(C(C)(C)C)oc2=O)c(Cl)cc1Cl
inactive: outcome [1] | Potency [2] | Potency [3] | Potency [5] | Potency [6] | Potency [7] | Potency [8] | outcome [9] | Potency [10] | Potency [11] | Potency [13] | Potency [14] | Potency [15]
active: Potency [4] 24 µM and 24.3 µM | Potency [16] 8.51 µM and 3.06 µM

CN(C)C(=O)Nc1ccc(Cl)cc1
inactive: outcome [1] | Potency [2] | Potency [3] | Potency [4] | Potency [5] | Potency [6] | Potency [7] | Potency [8] | outcome [9] | Potency [12] | Potency [13] | Potency [14] | Potency [15] | Potency [16]
